High-throughput results deposited in PubChem BioAssay by National Center for Advancing Translational Sciences (NCATS).
Rows were chosen to be rich in hits. Some 1.8% of all compounds tested hit in one or more screens of this group.
PTHR1 ag – PTHR1 (human) receptor agonism. HEK293 GP2 PTHR1 cells, GloSensor cAMP luminescence, 1 h. Q03431. Potency, µM (highest dose often 115 µM), inactives show top-dose activation, hits mostly activators. actives 0.075% (n = 410,000); further: nearly all actives have a fitted effect of over 55% in size
Target sequence (Q03431 whole entry, looked up): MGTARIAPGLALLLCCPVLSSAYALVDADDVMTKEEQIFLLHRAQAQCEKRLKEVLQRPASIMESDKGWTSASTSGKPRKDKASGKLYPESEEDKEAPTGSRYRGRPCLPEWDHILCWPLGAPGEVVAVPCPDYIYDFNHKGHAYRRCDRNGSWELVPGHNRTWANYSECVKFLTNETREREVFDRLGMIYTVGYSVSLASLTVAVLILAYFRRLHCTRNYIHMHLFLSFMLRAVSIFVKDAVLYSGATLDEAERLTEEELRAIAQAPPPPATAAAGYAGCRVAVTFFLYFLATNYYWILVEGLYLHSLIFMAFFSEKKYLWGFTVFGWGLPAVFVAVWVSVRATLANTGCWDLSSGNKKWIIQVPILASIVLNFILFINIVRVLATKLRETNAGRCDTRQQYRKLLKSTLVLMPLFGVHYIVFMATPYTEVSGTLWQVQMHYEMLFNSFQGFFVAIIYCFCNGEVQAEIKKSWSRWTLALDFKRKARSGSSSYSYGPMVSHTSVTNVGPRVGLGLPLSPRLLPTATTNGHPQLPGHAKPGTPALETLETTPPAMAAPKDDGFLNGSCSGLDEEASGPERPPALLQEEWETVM
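HEK-293-derived GP2 cells expressing PTHR1 and a GloSensor cAMP reporter, 3,000/well, plated overnight, given luciferin plus IBMX (each 0.5 mM as added) for 1 h at 37 °C, then compound for 1 h at 37 °C. Luminescence was read after 15 min at room temperature.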
RGS4 inhibitor – inhibitors of human regulator of G protein signaling 4; P49798; Transcreener GDP fluorescence polarization, RGS4-accelerated GTP hydrolysis; Potency, µM (doses to about 114 µM), for the others: top-dose activity change, negative = inhibition, actives largely listed as inhibitors; actives 0.039% (n = 390,000); further: on the % scale 0 is the no-effect control and ±100 the full control effect; nearly all actives have a fitted effect of over 75% in size
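MLSMR compounds (23 nl, pin-transferred) preincubated 10 min at room temperature with a 500nM (2x) first reagent, then RGS4 at 900nM (2x) plus Transcreener GDP mix added; fluorescence polarization (620/688 nm) read before and after 90 min at 30 °C.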
GLP1R ag – agonists of human GLP-1 receptor; P43220; HEK293 GLP-1R CRE-luciferase, luminescence, 4-6 h; cells express a hypersensitive GLP-1R form; Potency, µM (series often up to 45.6 µM), for inactives: at the highest dose activation, most hits filed as activators; actives 0.007% (n = 380,000); AID 624172; further: % of control where 0% means no effect
HEK293 tox – cytotoxic in the GLP-1 receptor inverse agonist counter-screen | HEK293 cAMP-luciferase reporter cells, luminescence, 24 h | Potency, µM (series often up to 38.3 µM), without a hit: at the highest dose activity change, negative = inhibition, hits mostly inhibitors | actives 0.13% (n = 410,000) | AID 624418;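 further: loss of luciferase light is scored as toxicity; on the % scale 0 is the no-effect control and ±100 the full control effect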
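Compound-treated cells are incubated 24 hr at 37 deg C under 5% CO2 after a 12 hour attachment period, then luciferase detection reagent is added and luminescence is measured following 12 min at room temperature; lowered signal indicates toxicity.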
GLP-1R inv ag – acts as inverse agonist at human GLP-1 receptor; Potency, µM (doses to about 38.3 µM), without a hit: at the top dose activity change, negative = inhibition, most hits filed as inhibitors; actives 1.6% (n = 410,000); HEK293 GLP-1R CRE-luciferase, luminescence, 24 h; GLP-1R form is constitutively active; further: on the % scale 0 is the no-effect control and ±100 the full control effect; nearly all actives have a fitted effect of over 55% in size
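Assay principle: reduced luminescence from a cAMP-responsive reporter in HEK293 cells co-expressing a constitutively active GLP-1R. Conditions: 24 hr compound incubation, 37 deg C, 5% CO2.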
KAT2A inh – GCN5L2 (KAT2A) acetyltransferase inhibition; Q92830; GCN5L2 HAT assay, ThioGlo1 CoA-SH fluorescence; Potency, µM (titrated, usually from 58.9 µM), for inactives: at the top dose activity change, negative = inhibition, most hits filed as inhibitors; actives 0.21% (n = 390,000); AID 504327; further: on the % scale 0 is the no-effect control and ±100 the full control effect
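GCN5L2 (20nM final) in 50mM HEPES, 0.1mM EDTA pH 7.5, 0.01% Tween-20 was preincubated 15 min at room temperature with compound, then given ThioGlo1 (50uM), H3(1-25) peptide (75uM) and acetyl-CoA (70uM); CoA-thiol fluorescence (Ex340/Em540) was read at 0 and 20 min.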
An asterisk follows results filed as active; i = inactive; ? = inconclusive; . = no result given; [ ] = remark or other dose. The call rests on the fitted dose curve; in most records, active means well fitted curve in the direction sought with a large enough effect; inconclusive means small, poorly fitted or top-dose-only effect, or another doubt; inactive means no such curve, though single readings can be large; an effect the other way counts as inactive or inconclusive. Potency means the concentration at half of the fitted maximal effect.

SMILES	PTHR1 ag	RGS4 inhibitor	GLP1R ag	HEK293 tox	GLP-1R inv ag	KAT2A inh
Cc1ccc(OCCNC(=O)c2ccc(COc3ccccc3)o2)cc1	i	-25.1%	4.6%	-1.1%	?	-5.5%
O=C(NCC1(c2ccccc2)CCCC1)C(=O)Nc1cccc(Br)c1	-12.3%	-9.8%	.	15.9%	2.8%	-1.4%
CC(=O)c1c(C)[nH]c(C(=O)Nc2cc(C)cc(C)c2)c1C	-8.6%[57.5 µM]	-4.7%	-8.2%	6.8%	1.2%	-1.9%
CCN1C(=O)[C@@H]2[C@@H](c3ccc(-c4ccc(F)cc4)cc3)N3CCC[C@@]3(C(=O)OC)[C@@H]2C1=O	i	-15.3%	-1.5%	2.3%	-21.2%	-3.9%
Cc1cc(Nc2ccc(Cl)cc2)n(-c2ccccc2)n1	-23.2%[57.5 µM]	4.4%	1.3%	-4.2%	2.82µM*	-1.5%
Nc1nc(/C(=C/CC(=O)O)C(=O)NC2C(=O)N3C(C(=O)O)=CCSC23)cs1 (stereo not given)	.	.	16.6%	.	.	9.7%
CC(=O)[C@H](CC(C)C)NC(=O)[C@@H](CC(C)C)NC(=O)[C@H](CC(C)C)NC(=O)OCc1ccccc1	.	8.44µM*	.	.	.	-11.3%
COc1ccc(-c2oc(NC(=O)CCl)c(C#N)c2-c2ccc(OC)cc2)cc1	-58.7%	?	-11.7%	?	2.24µM*	0.0%
Clc1ccc(C2CC(c3ccccc3)Nc3ncnn32)cc1 (stereo not given)	-24.2%	15.7%	-8.7%	-1.1%	?	-0.8%
O=C(CSc1nc(-c2ccc(F)cc2)nc2c1Cc1ccccc1O2)Nc1cccc(C(=O)O)c1	-9.0%	?	0.1%	9.1%	-11.5%	12.6µM*
CCOc1ccc(CCNC(=O)c2cc(=O)[nH]c3ccc(S(=O)(=O)N4CCCCC4)cc23)cc1OCC	?	5.0%	.	1.8%	17.0%	-6.1%
COc1ccc2oc(C(=O)N3CCN(C/C=C/c4ccccc4)CC3)c(C)c2c1	-61.8%	10.1%	4.5%	7.6%	?	-6.1%
O=S(=O)(O)c1cc(I)c(O)c2ncccc12	.	.	-1.3%	.	.	5.62µM*
CCN(CC)S(=O)(=O)c1ccc(N2CCN(c3ccccc3OC)CC2)c(N)c1	-19.0%	-2.9%	4.4%	-1.2%	10µM*	-6.3%
N#Cc1ccccc1Sc1ccccc1C(=O)OCC(N)=O	-0.8%	-28.6%	7.4%	9.8%	-4.7%	-6.7%
CC(C)=C1C(=O)NN(c2cccc(Cl)c2)C1=O	i	-6.0%	-0.4%	-6.8%	10µM*	-2.1%
COc1ccc(NC(=O)/C(Cl)=C(/Cl)S(=O)Cc2ccccc2Cl)cn1 (stereo not given)	-54.3%	-110.4%	-7.9%	3.98µM*	?	-5.1%
Nc1ccc(NC(=O)CCN2CCOCC2)cc1	i	6.0%	-19.8%	16.2%	-15.2%	-6.9%
CCOC(=O)N1C2=NC(C(=O)OC)=C(C(=O)OC)[C@@H]3N(Cc4ccccc4)c4ccccc4[C@]23C[C@H]1C(=O)OC	-14.1%	-16.5%	-2.3%	-35.9%	-5.2%	.
O=C(c1ccoc1)N1CCN(c2cc(-c3ccccc3)nc3cc(-c4ccc(Br)cc4)nn23)CC1	-28.7%	.	-5.0%	5.2%	4.0%	.
CC(C1CC1)N(Cc1ccccc1)C(=S)Nc1cccc(C(F)(F)F)c1 (stereo not given)	-25.5%	-25.5%	1.1%	-8.5%	10µM*	-4.8%
O=C(NC1CCCCC1)C(c1cccnc1)N(C(=O)CCl)c1ccccc1Cl (stereo not given)	i	8.5%	2.6%	-13.3%	1.58µM*	-0.3%
CCc1cc(C(=O)Nc2cc(S(=O)(=O)N3CCCCC3)ccc2N2CCN(C)CC2)sc1C	-3.1%	.	-1.5%	-16.7%	?	.
Clc1ccc(Cn2nc(-c3ccccc3)nc2-c2ccccc2)cc1	-30.5%	?	0.0%	-0.5%	7.94µM*	-5.6%
Cc1cccc(NC(=O)CSc2nc3ccc(NC(=O)CSc4nnnn4-c4ccccc4)cc3s2)c1C	.	.	.	.	.	-6.9%
SMILES	PTHR1 ag	RGS4 inhibitor	GLP1R ag	HEK293 tox	GLP-1R inv ag	KAT2A inh
O=C(O)c1ccc(N=N/C(=N\Nc2ccc(C(=O)O)cc2)c2ccccc2)cc1	-16.6%	11.3%	-1.9%	-9.7%	26.1%	-2.3%
COc1ccc(CN2C[C@H](Cc3ccccc3)[C@@H](CC(=O)Nc3ccccc3)C2=O)cc1	-33.1%	3.6%	13.9%	-4.1%	8.91µM*	-17.6%
CN1CCN(CCOc2ccc(Cc3ccccc3)cc2)CC1	i	3.8%	7.0%	-1.4%	11.2µM*	-1.4%
COCCNC(=O)C1(C)CCCN(C(=O)c2ccc(OC)c(OC)c2)C1 (stereo not given)	i	.	-0.1%	4.3%	0.2%	.
CC(C)(C)OC(=O)N(CCc1ccccc1)Cc1ccccc1OCc1cccc(NC(=O)C2CCC2)c1	-39.3%	-1.4%	0.6%	-4.6%	8.91µM*	.
O=C(c1ccc(OC2CCN(C/C=C/c3ccc(F)cc3)CC2)cc1)N1CCCC1	-63.3%	13.1%	4.2%	-22.2%	3.16µM*	-11.2%
Fc1ccccc1Nc1n[nH]c(=S)s1	-5.6%	?	8.7%	2.4%[7.66 µM]	24.6%[7.66 µM]	17.8µM*
CCCCCCn1c(=O)n2n(c1=O)[C@@H]1CN(S(=O)(=O)c3ccc(C)cc3)C[C@]1(O)[C@@H](OC(=O)Nc1c(C)noc1C)C2	i	.	7.3%	4.8%	-13.7%	.
Cc1cc(OI)c(C(C)C)cc1-c1cc(C(C)C)c(OI)cc1C	.	.	-1.2%	.	.	2.1%
CCc1nn(CC(=O)Nc2cccc(C(C)=O)c2)c(=O)c2cc3sccc3n12	i	-6.2%	.	-1.8%	4.2%	-10.8%
NC(N)=N/N=C/c1ccc(OS(=O)(=O)c2ccccc2)cc1	-1.3%	14.3%	-4.8%	?	6.31µM*	1.1%
CC/C(=N\NC(=O)CNC(=O)/C=C/c1ccc(OC)cc1)c1ccccc1	-8.5%	-19.2%	13.6%	-6.0%	?	-3.5%
O=C(CO)[C@@H](O)C(O)[C@@H](O)CO (stereo not given in full)	.	.	5.4%	.	.	-6.6%
COC(=O)CCCC(=O)N1CCC(CCC(=O)NCc2ccc(F)cc2)CC1	-2.5%	-10.5%	-6.0%	-7.5%	15.0%	-0.8%
Cc1ccc(S(=O)(=O)N2CCCCC2)cc1NC(=O)Cn1ncc(Cl)c(Cl)c1=O	-96.5%	-24.1%	-13.7%	?	10µM*	-14.3%
CCCCCCOc1ccc(NC(=O)CC2C(=O)N(CC)C(=S)N2Cc2ccco2)cc1 (stereo not given)	-21.1%	-8.6%	-4.7%	?	7.08µM*	-15.5%
CCOC(=O)c1c(C)oc2nc(C)nc(N(C)Cc3ccccc3)c12	-43.9%	12.1%	.	15.1%	?	14.9%
